# Compound activity deposited in PubChem BioAssay by National Center for Advancing Translational Sciences (NCATS).
# Only some compounds are listed: those with a hit (about 12% of all), similar ones and a draw of the others.
# G9a inh: qHTS Assay for Inhibitors of Histone Lysine Methyltransferase G9a. Histone-lysine N-methyltransferase EHMT2 (Homo sapiens), Q96KQ7. G9a H3K9 monomethylation, AlphaScreen, 2 h. Potency, µM (doses to about 102 µM), for the others: at the top dose activity, negative = inhibition, hits mostly inhibitors. hit rate 8.8% among 350,000. AID 504332, 2011; further: on the % scale 0 is the no-effect control and ±100 the full control effect; nearly all actives have a fitted effect of over 75% in size
#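 Chemiluminescent proximity detection of H3K9 monomethylation, read after 10 min bead incubation in the dark. Reaction: 20 nM G9a, 500 nM biotin-H3K9 peptide, 20 uM SAM cofactor, 2 h, room temperature, following 15 min enzyme-compound preincubation.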
# BAZ2B inh: qHTS Assay for Inhibitors of BAZ2B | Bromodomain adjacent to zinc finger domain protein 2B (Homo sapiens), Q9UIF8 | AlphaScreen BAZ2B-H3K14Ac peptide displacement | Potency, µM (highest dose often 114 µM), for inactives: top-dose activity change, negative = inhibition, most hits filed as inhibitors | hit rate 4.4% among 360,000 | AID 504333, 2011; further: on the % scale 0 is the no-effect control and ±100 the full control effect; nearly all actives have a fitted effect of over 60% in size
#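 In this displacement format the biotinylated H3(5-23) peptide acetylated at Lys14 serves as ligand at 50 nM, with BAZ2B at 50 nM in PBS pH 7.4 containing 0.01% Tween-20. Donor and acceptor beads are 10 ug/mL final.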
# JMJD2A Tudor inh: qHTS Assay for Inhibitors of JMJD2A-Tudor Domain; Lysine-specific demethylase 4A (Homo sapiens), O75164; AlphaScreen JMJD2A-Tudor / H3K4me3 peptide binding; Potency, µM (top dose mostly 114 µM), for inactives: at the highest dose activity change, negative = inhibition, actives largely listed as inhibitors; hit rate 4.4% among 390,000; AID 504339, 2011; further: on the % scale 0 is the no-effect control and ±100 the full control effect; nearly all actives have a fitted effect of over 50% in size
# Target sequence (O75164 whole entry, looked up, the tested form may be a part): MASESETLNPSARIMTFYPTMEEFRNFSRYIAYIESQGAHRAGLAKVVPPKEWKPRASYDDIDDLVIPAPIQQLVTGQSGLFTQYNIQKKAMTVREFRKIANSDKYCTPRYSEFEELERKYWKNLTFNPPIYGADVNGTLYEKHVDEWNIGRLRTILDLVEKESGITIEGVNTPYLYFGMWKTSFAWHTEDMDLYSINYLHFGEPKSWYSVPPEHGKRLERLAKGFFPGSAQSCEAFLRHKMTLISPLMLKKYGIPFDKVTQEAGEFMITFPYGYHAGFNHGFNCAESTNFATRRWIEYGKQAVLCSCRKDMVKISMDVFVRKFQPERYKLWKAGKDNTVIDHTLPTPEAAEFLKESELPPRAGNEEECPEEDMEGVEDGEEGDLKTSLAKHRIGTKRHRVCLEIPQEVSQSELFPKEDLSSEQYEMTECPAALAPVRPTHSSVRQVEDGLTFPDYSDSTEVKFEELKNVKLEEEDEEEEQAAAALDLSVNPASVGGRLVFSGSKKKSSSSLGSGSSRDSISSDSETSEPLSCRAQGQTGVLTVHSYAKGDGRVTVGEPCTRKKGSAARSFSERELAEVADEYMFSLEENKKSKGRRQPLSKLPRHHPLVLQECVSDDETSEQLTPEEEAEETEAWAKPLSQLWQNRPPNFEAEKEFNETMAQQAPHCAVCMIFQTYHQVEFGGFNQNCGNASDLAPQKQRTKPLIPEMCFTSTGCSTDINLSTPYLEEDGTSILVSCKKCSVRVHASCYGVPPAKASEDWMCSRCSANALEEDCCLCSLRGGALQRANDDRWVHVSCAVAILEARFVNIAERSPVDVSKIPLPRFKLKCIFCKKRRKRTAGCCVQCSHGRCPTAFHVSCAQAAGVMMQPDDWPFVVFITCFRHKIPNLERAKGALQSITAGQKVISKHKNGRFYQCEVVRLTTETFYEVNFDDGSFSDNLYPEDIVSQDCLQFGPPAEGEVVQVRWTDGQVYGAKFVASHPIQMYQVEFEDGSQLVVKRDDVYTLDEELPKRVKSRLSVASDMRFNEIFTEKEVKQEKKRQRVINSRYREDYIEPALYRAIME
# L3MBTL1 inh: qHTS Assay for the Inhibitors of L3MBTL1. Lethal(3)malignant brain tumor-like protein 1 (Homo sapiens), Q9Y468. AlphaScreen L3MBTL1–H3K9me1 peptide binding. Potency, µM (titrated, usually from 57.1 µM), inactives show at the top dose activity, negative = inhibition, actives largely listed as inhibitors. hit rate 0.66% among 230,000; further: on the % scale 0 is the no-effect control and ±100 the full control effect; nearly all actives have a fitted effect of over 60% in size
#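 Read-out is AlphaScreen signal from streptavidin donor and nickel chelate acceptor beads (10 ug/mL final each) bridging L3MBTL1 (50 nM) and biotinylated K9-monomethylated H3(1-15) peptide (75 nM), after 30 min compound exposure at room temperature.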
# Sfp inh: qHTS Assay for Inhibitors of Bacillus subtilis Sfp phosphopantetheinyl transferase (PPTase). 4'-phosphopantetheinyl transferase ffp (Bacillus subtilis), Q9F4F7. Biochemical Sfp PPTase activity, qHTS. Potency, µM, for the others: largest response in the series, negative = inhibition, hits mostly inhibitors. hit rate 3.5% among 310,000;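 further: the enzyme is Sfp with the accession as filed and its product quenches rhodamine fluorescence; 0% = enzyme reaction without inhibitor and -100% = no enzyme wells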
#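 After 15 min at room temperature with compound, 15 nM Sfp received 5 uM rhodamine-CoA plus 12.5 uM BHQ-2-ybbR (50 mM Hepes pH 7.6, 10 mM MgCl2). Rate came from the fluorescence difference over 30 min, ex 525/em 598 nm.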
# HP1b chromo inh: HTS for Inhibitors of HP1-beta Chromodomain Interactions with Methylated Histone Tails; Potency, µM (doses to about 114 µM), for the others: top-dose activity change, negative = inhibition, most hits filed as inhibitors; AlphaScreen HP1-beta / biotin-H3K9me3 peptide binding; Chromobox protein homolog 1 (Homo sapiens), P83916; hit rate 0.56% among 390,000; further: nearly all actives have a fitted effect of over 70% in size
#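 AlphaScreen: HP1-beta (50 nM) preformed 30 min with biotin-H3(1-18)K9me3 peptide (50 nM) in PBS pH 7.4, 0.01% Tween-20. Compound added for 30 min at RT, then streptavidin donor/nickel chelate acceptor beads (10 ug/mL) for 30 min.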
# * hit, by the source's call; ? = inconclusive; . = not tested or not shown; [ ] = dose if it differs, or a comment. The call rests on the fitted dose curve; in most records, active means well fitted curve in the direction sought with a large enough effect; inconclusive means small, poorly fitted or top-dose-only effect, or another doubt; inactive means no such curve, though single readings can be large; an effect the other way counts as inactive or inconclusive. Potency means the concentration at half of the fitted maximal effect.
SMILES,G9a inh,BAZ2B inh,JMJD2A Tudor inh,L3MBTL1 inh,Sfp inh,HP1b chromo inh
Cc1ccc(/C=C2\C(=O)Nc3ccccc32)o1,8.9µM*,40µM*,45µM*,-4%,16µM*,45µM*
COc1cc(NC(=O)C(Cc2ccccc2)NS(=O)(=O)c2cccc3nsnc23)cc(OC)c1 (stereo unspecified),-23%[59 µM],.,-26%,.,.,12%
CCCCOC(=O)c1cccc(NC(=O)/C=C/c2ccccc2Cl)c1,-3%[59 µM],15%,-12%,.,.,26%
CCN1CCc2c(C#N)c(NCc3ccccc3)nc(N(CC)CC)c2C1,50µM*,?,?,-8%,?,-14%
COc1ccccc1Oc1c(NS(=O)(=O)c2ccc(C(C)(C)C)cc2)nc(-c2ncccn2)nc1OCCO,10%[12.7 µM],.,.,.,56µM*,.
COc1ccc(N/C(C)=C/C(=S)Nc2ccccc2)cc1,-6%[59 µM],-38%,-35%,-16%,-16%,5%
O=C(O)c1cccc(OCCN2CCCC2=O)c1,.,-4%,-4%,.,-1%,52%
CCCCC/C=C\C[C@@H]1O[C@H]1C(O)/C=C\C/C=C\CCCC(=O)O (stereo partly specified),.,.,.,.,23%,.
COc1ccccc1CCNC(=O)Cc1c(C)c2cc3c(C)coc3cc2oc1=O,3%[59 µM],-2%,-10%,.,.,35%
Clc1cccc(N/N=C/c2ccc(N3CCOCC3)s2)c1,1.1µM*,50µM*,-14%,-15%,?,21%
CC(=O)c1c(C)nc(-c2ccc(Cl)cc2)nc1N=CN(C)C,3.5µM*,79µM*,?,6%,?,17%
CCc1nn(-c2ccccc2)c2c1-c1cc(OC)c(OC)cc1C1(N2)C(=O)Nc2ccccc21 (stereo unspecified),79µM*,?,?,.,-17%,-21%
NC(=O)c1cc(S(=O)(=O)N2CC=C(c3ccccc3)CC2)cs1,?,0%,0%,.,15%,70%
O=[N+]([O-])c1ccccc1CNCCCCCO,16%[2.33 µM],-4%,-9%,13%,.,47%
Cc1ccc2[nH]c(=O)c(CN(CCO)Cc3nnnn3Cc3ccccc3)cc2c1,.,.,?,.,.,5%[57 µM]
N/C(=N\N=C\c1ccc(Cl)cc1)N/N=C/c1ccc(Cl)cc1,-40%[12.7 µM],.,.,.,79µM*,.
Cc1ccc(-c2cnc(-c3ccccc3C(=O)O)o2)cc1,50µM*,-16%,-20%,.,18%,20%
Clc1ccc(CNc2nc(CN3CCOCC3)nc3scc(-c4ccccc4)c23)cc1,?,50µM*,?,-19%,56µM*,-21%
CC(C)(C)c1ccc(OCc2ccc(C(=O)N/N=C/c3ccc(O)c(O)c3)cc2)cc1,?,32µM*,?,-7%,-8%,?
CCSc1ncc(Cl)c(C(=O)Nc2sc3c(c2C(=O)NCCCOC)CCCC3)n1,11%[59 µM],4%,-19%,.,.,35%
COc1ccc(/C=C/C2=NC(=C\N(C)C)/C(=O)O2)cc1,22%[59 µM],?,-24%,0%,79µM*,17%
O=C(NCCc1ccccc1)C1CC(=O)N(c2ccc3c(c2)OCCO3)C1 (stereo unspecified),-7%,6%,-11%,2%,.,17%
Cc1ccc(/C=C2\SC(=S)N(c3cccnc3)C2=O)o1,?,?,-18%,.,50µM*,9%
CCCCCCCCCCOC(=O)Cn1c(COc2ccc(Cl)cc2)[n+](C)c2ccccc21,?,-21%,-24%,.,25µM*,25%
Cc1cc(N=Cc2c(O)ccc3ccccc23)no1,1.1µM*,6%,28µM*,-6%,-13%,-10%
SMILES,G9a inh,BAZ2B inh,JMJD2A Tudor inh,L3MBTL1 inh,Sfp inh,HP1b chromo inh
COc1ccc(Nc2nc(N)nc(CN3CCOCC3)n2)cc1,-1%,79µM*,50µM*,-9%,-19%,-5%
O=C(Nc1cc(Br)c(O)c(Br)c1)c1cccc(NC(=O)c2ccco2)c1,40µM*,50µM*,-29%,-10%,?,9%
Cc1ccc2[nH]c3c(c2c1)CN(C(=O)CN1CCCc2ccccc21)CC3,3.2µM*,-14%,28µM*,12%,-3%,?
O=C(C1CCN(S(=O)(=O)c2cnc[nH]2)CC1)N(CCc1ccccc1)Cc1ccccc1,-32%,0%,-8%,.,1%,33%
O=C1C2C(C(=O)N1/N=C/c1cc([N+](=O)[O-])ccc1O)C1C=CC2C12CC2 (stereo unspecified),5%,3%,-13%,-6%,1%,20%
CCCCCc1cc(=O)oc2c(C(CCN3CCN(c4ccccc4)CC3)c3ccc(N(C)C)cc3)c(OC)cc(OC)c12 (stereo unspecified),?,6.3µM*,22µM*,.,-2%,?
COc1cc(OC)c(C2CC(=O)N3CN(c4ccccc4C)CSC3=C2C#N)cc1OC (stereo unspecified),?,56µM*,.,-16%,4µM*,.
Cc1cccc(OCC(=O)Nc2ccc3oc(=O)ccc3c2)c1C,50µM*,-12%,-1%,.,5%,30%
CCc1ccc2c(c1)C1(C(=O)N2)N2CCCC2C(C(=O)c2ccc3ccccc3c2)C12C(=O)Nc1ccccc12 (stereo unspecified),14µM*,?,-36%,-15%,0%,-14%
COc1ccccc1CNc1nc(-c2ccc(N(C)C)cc2)nc2ccccc12,.,.,.,.,16µM*,.
COc1cccc(CCNC(=O)c2ccc(C#N)cc2)c1,.,4%,-4%,5%,-9%,30%
CN(C)c1ccc(CN2CCC(C(N)=O)CC2)cc1,14µM*,22µM*,22µM*,-3%,19%,-5%
COc1cc(/C=C2/C(=N)N3N=C(CC(=O)N4CCOCC4)SC3=NC2=O)ccc1OCc1ccccc1F,13%,?,-26%,.,-1%,39%
CCOC(=O)c1c(C)[nH]c(C)c1S(=O)(=O)N1CCCC(C(=O)N2CCN(c3cccc(C)c3C)CC2)C1 (stereo unspecified),-16%[59 µM],?,?,.,.,-14%
COc1ccc(C(=O)OCC(=O)c2ccc(S(=O)(=O)N3CCCCC3)cc2)c(OC)c1,?,10%,-10%,-1%,.,41%
COc1ccc2cc3cc(C(=O)Nc4cc(C)c(Cl)cc4OC)oc3nc2c1,-4%[59 µM],.,-13%,.,.,4%
